Source: PubChem BioAssay AID1481 (The Scripps Research Institute Molecular Screening Center, 2009)
Where “and” joins values, the source holds several entries; their conditions need not be identical. Equal values may be shown once. Out of some 220,000 compounds screened, about 920 (0.42%) were called active. Rule as the data show it: active = inhibition above about 15%; inactive = the rest. Many of the other results were omitted from the sample, so actives are more common in it than they were. Some structures have more than one record in an assay (separate samples or runs), and their calls can disagree.

Each molecule was assayed against Transitional endoplasmic reticulum ATPase (Homo sapiens) (UniProt P55072) (assay: inhibitors of human p97 ATPase, primary screen, biochemical (AID 1481;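 also: 0% = DMSO vehicle and 100% = wells lacking enzyme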)). Details: recombinant p97 ATPase, Kinase-Glo ATP luminescence, 3 h; at 8 µM; stronger effect = higher value.
Chain of Transitional endoplasmic reticulum ATPase (Homo sapiens) (P55072 whole entry, looked up): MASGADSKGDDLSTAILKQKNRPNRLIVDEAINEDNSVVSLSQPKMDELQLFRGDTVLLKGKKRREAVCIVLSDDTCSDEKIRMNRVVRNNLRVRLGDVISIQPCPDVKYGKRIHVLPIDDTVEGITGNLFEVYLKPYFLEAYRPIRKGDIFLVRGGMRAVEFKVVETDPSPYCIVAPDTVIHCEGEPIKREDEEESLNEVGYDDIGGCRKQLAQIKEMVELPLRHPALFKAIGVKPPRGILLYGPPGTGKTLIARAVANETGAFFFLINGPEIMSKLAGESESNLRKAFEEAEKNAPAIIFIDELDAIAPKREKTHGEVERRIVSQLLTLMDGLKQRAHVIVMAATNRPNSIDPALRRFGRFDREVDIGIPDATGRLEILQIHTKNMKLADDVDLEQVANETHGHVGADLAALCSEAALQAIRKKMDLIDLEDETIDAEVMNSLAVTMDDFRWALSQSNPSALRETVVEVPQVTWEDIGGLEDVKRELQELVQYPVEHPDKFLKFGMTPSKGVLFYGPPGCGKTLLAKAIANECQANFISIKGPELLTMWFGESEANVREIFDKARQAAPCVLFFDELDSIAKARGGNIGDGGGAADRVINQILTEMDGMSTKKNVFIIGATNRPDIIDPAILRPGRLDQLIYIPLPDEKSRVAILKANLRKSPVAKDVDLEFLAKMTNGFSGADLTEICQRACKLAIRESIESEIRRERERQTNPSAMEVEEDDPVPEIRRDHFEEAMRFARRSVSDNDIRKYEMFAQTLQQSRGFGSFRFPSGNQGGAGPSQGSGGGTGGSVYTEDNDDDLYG

| SMILES | inhibition |
| --- | --- |
| COC(=O)c1scc(C)c1NC(=O)CSc1ccc(Cl)cc1 | -1.74% (inactive) |
| CCN(CC)CCNC(=O)CCCCCn1c(=O)[nH]c2cc(C(=O)OC)ccc2c1=O | 15% (active) |
| COC(=O)c1scc(S(=O)(=O)C(C)(C)C)c1-n1cccc1 | 3.92% (inactive) |
| O=C(/C=C/Nc1ccc(S(=O)(=O)Nc2cnc3ccccc3n2)cc1)c1cccnc1 | 1.02% (inactive) |
| COc1ccc2c(c1)CCc1cn3ncc(C#N)c3nc1-2 | 7.2% (inactive) |
| N#Cc1c(N2CCCCC2)nc(N)c2c(N)nc(SCC(=O)O)cc12 | 53.6% (active) |
| CN(C)c1ccc(NC(=O)CSc2n[nH]c(-c3ccco3)n2)cc1 | -3.13% (inactive) |
| Cc1ccc(NC(=O)NC2CCCCC2)cc1S(=O)(=O)N1CCOCC1 | 1.18% (inactive) |
| Cc1cccc2cc(CN(Cc3nnnn3Cc3ccccc3)C3CCCC3)c(=O)[nH]c12 | 1.15% (inactive) |
| COc1cc(C(F)(F)F)c(C(=O)N(C)c2ccc(Cl)cc2)cn1 | -1.66% (inactive) |
| O=C(Nc1ccccc1Cl)c1ccc2nsnc2c1 | 2.33% (inactive) |
| O=C(CN1CCCCC1)Nc1ccccc1Cl | -2.65% (inactive) |
| Cc1cc(NC(=O)CCC(=O)N(c2ccccc2)C(C(=O)NC2CCCC2)c2ccncc2)no1 (stereo not drawn) | 3.62% (inactive) |
| Cn1c(=O)c2c(-c3cccc(Br)c3)c(C#N)c(N)nc2n(C)c1=O | 0.09% (inactive) |
| O=C(/C=C/c1ccc2c(c1)OCCO2)c1ccc(O)cc1 | 9.09% (inactive) |
| CC1CCN(c2ccc([N+](=O)[O-])c(SCCO)c2)CC1 | 7.8% (inactive) |
| CC(C)Cn1c(N)c(C(=O)NCc2cccs2)c2nc3ccccc3nc21 | 4.74% (inactive) |
| Cn1c(=NC(=O)c2ccc3c(c2)OCCO3)sc2cc(S(C)(=O)=O)ccc21 | -0.6% (inactive) |
| Cc1cc(C(C)(C)C)cc(C)c1N | 7.52% (inactive) |
| CCN1C(=O)/C(=C2/Sc3ccccc3N2CCCS(=O)(=O)O)SC1=S | 16.4% (active) and -0.77% (inactive) |
| CCOc1cc(/C=N/O)cc(Br)c1OC | 7.25% (inactive) |
| CC(Oc1ccccc1F)C(=O)NN (stereo not drawn) | -4.14% (inactive) |

| SMILES | inhibition |
| --- | --- |
| O=C(c1ccc(OC2CCN(C(=O)c3cccnc3)CC2)cc1)N1CCCCCC1 | -2.04% (inactive) |
| CCC(C)NC(=O)CSC1=Nc2ccccc2C2=NC(CCC(=O)NCc3ccco3)C(=O)N12 (stereo not drawn) | 18.7% (active) |
| CCOc1c(Br)cc(/C=C2\C(=O)N(CCC#N)N=C2C)cc1OC | 26.9% (active) |
| Cc1ccc(NC2(C#N)C(=O)Nc3ccccc32)cc1 (stereo not drawn) | 2.18% (inactive) |
| O=C(CSc1nc2ccc([N+](=O)[O-])cc2[nH]1)c1ccc(Cl)cc1 | 2.81% (inactive) |
| COc1ccc(CCNS(=O)(=O)c2ccc(Cl)s2)cc1OC | -7.85% (inactive) |
| CC(=O)NC1C(OCc2ccccc2)OC(COC(C)=O)C(OC(C)=O)C1OC(C)=O (stereo not drawn) | 1.05% (inactive) |
| COCC(C)NCc1cc(Br)ccc1OC (stereo not drawn) | 0.25% (inactive) |
| COc1ccccc1C(=O)Nc1nc2nc(-c3ccccc3)cc(=O)n2[nH]1 | 14.8% (active) |
| C=CCOc1c(Br)cc(/C=N\n2nnnc2N)cc1OC | -2.19% (inactive) |
| CN(C)[C@@H]1C(=O)C(C(N)=O)=C(O)[C@@]2(O)C(=O)C3=C(O)c4c(O)ccc(Cl)c4[C@@H](O)[C@H]3C[C@@H]12 | 23.4% (active) |
| O=C(Nc1nnc(Cc2ccccc2)s1)c1cnccn1 | 1.61% (inactive) |
| Cc1ccc(C(C[N+](=O)[O-])c2c(C)cc3ccccn23)cc1 (stereo not drawn) | -4.06% (inactive) |
| C#CCOCCOCCOCCNc1nc(N2CCN(C(=O)[C@H](Cc3ccc(O)cc3)n3cc(C(N)CC(C)C)nn3)CC2)nc(N2CCN(C(=O)[C@H](CCC(=O)O)n3cc(C(N)[C@H](C)CC)nn3)CC2)n1 (stereo partly drawn) | -3.1% (inactive) |
| Cc1nnc2n1N=C(c1ccc3c(c1)NC(=O)CO3)CS2 | 4.3% (inactive) |
| CCN(c1ccccc1)S(=O)(=O)c1ccc2[nH]c(=O)[nH]c2c1 | 5.66% (inactive) |
| CCOC(=O)N1CCC(c2cc(=O)n(-c3ccccc3)[nH]2)CC1 | 23% (active) |
| O=C(CCl)N(Cc1cccc([N+](=O)[O-])c1)c1cccc(Cl)c1 | -3.6% (inactive) |
| O=C(NCCCO)/C(=C\C=C\c1ccccc1)NC(=O)c1ccccc1Cl | 6.57% (inactive) |
| CC(CC(=O)Nc1ccccc1)n1ccnc1 (stereo not drawn) | -4.72% (inactive) |
| Cc1ccccc1-n1c(C)cc(/C=C2\NC(=O)NC2=O)c1C | -1.59% (inactive) |
| Cc1ccc(Cn2c(SCC(=O)N/N=C/c3ccccc3OCC(=O)O)nc3ccccc32)cc1 | -13.9% (inactive) |

| SMILES | inhibition |
| --- | --- |
| O=C(N/N=C/c1ccccc1O)/C(=C/c1ccccc1)CCO | 2.01% (inactive) |
| CCSc1nc(-c2ccc(OC)cc2)cc(-c2ccc(OC)cc2)c1C#N | 0.73% (inactive) |
| CC(Sc1cccc[n+]1[O-])C(=O)Nc1cccc(S(=O)(=O)N2CCOCC2)c1 (stereo not drawn) | 4.59% (inactive) |
| COc1cccc(NC(=S)NCc2ccco2)c1 | 3.44% (inactive) |
| CN(C)C=NC(=O)c1cccn1-c1ncc(C(F)(F)F)cc1Cl | -5.69% (inactive) |
| CN1C(=O)/C(=C\c2cc(Br)cs2)c2ccccc21 | 7.61% (inactive) |
| Oc1ccc2ccccc2c1C=Nc1ccccc1 | 4.59% (inactive) |
| CC(=O)c1cccc(-n2nnnc2SCC(=O)NNC(=O)C2CCCCC2)c1 | -0.28% (inactive) |
| Cc1[nH][nH]c(=O)c1C(c1ccc2c(c1)OCO2)c1c(C)[nH][nH]c1=O | -1.45% (inactive) |
| CCOc1cc(-c2cc(-c3ccc(OC)cc3)nc(N)c2C#N)ccc1O | 2.46% (inactive) |
| Fc1ccc(CNCc2ccc(Br)cc2)cc1 | 9.11% (inactive) |
| COc1ccc(N2CCC(CNC(=S)Nc3c(C)cccc3C)C2)cc1 (stereo not drawn) | 1.49% (inactive) |
| O=C(c1cccc(S(=O)(=O)N2CCOCC2)c1)N1CCOCC1 | 0.28% (inactive) |
| CCN(c1ccccc1)S(=O)(=O)c1ccc(N)cc1 | 21.5% (active) |
| N#CC1=C(N)Oc2[nH]c(=S)[nH]c(=O)c2C12C(=O)Nc1ccccc12 (stereo not drawn) | 20.7% (active) |
| COCCNc1nc2nonc2nc1N(C)Cc1ccc(C)cc1 | -0.9% (inactive) |
| CCC1CCCCN1S(=O)(=O)Cc1ccccc1Cl (stereo not drawn) | 2.1% (inactive) |
| C=CCn1c(N)c(C(=O)OCC(C)C)c2nc3ccccc3nc21 | 21.5% (active) |
| O=C(NCCc1ccccc1)Oc1ccc(Cl)cc1 | -1.73% (inactive) |
| CC(=O)c1cc(C#N)c(N2CCCCC2)nc1C | -1.2% (inactive) |
| Cc1ccc(/C=N/NC(=O)COc2ccccc2-c2ccccc2)cc1 | -5.12% (inactive) |
| N=C1C(c2nc3ccccc3s2)=C(O)CN1NC(=O)c1ccc([N+](=O)[O-])cc1 | 28.3% (active) |

| SMILES | inhibition |
| --- | --- |
| CCOC(=O)CN1CCC(c2ccccc2)CC1 | -3.38% (inactive) |
| COc1cc(C(=O)Nn2c(O)c(C3=c4ccccc4=NC3=O)sc2=S)ccc1O | 4.86% (inactive) |
| Oc1ccc(N=Cc2c(O)ccc3ccccc23)cc1 | 9.71% (inactive) |
| COc1ccc(/C=N/N=C2/C(=O)Nc3ccccc32)cc1O | -3.95% (inactive) |
| Cc1nc2cccnc2nc1C | 5.4% (inactive) |
| COc1ccc(NC(=O)/C(Cl)=C(/Cl)S(=O)Cc2ccc(C)cc2)cn1 (stereo not drawn) | 10.7% (inactive) |
| O=C(NC(=O)N1CCOCC1)c1ccccc1 | 5.31% (inactive) |
| Cc1cc2nc3c(=O)n(Cc4ccccc4)c(=O)[nH]c3nc2cc1N | 8% (inactive) |
| C/C(=N/NC(=S)Nc1ccccc1)c1ccc2c(c1)OCO2 | 2.26% (inactive) |
| CC1CCCN(C(C(=O)Nc2ccc(C(C)C)cc2)c2ccc3c(c2)OCO3)C1 (stereo not drawn) | 15.3% (active) |
| CN(CC(=O)NCCc1ccccc1)S(=O)(=O)c1cnc[nH]1 | -2.11% (inactive) |
| COc1ccc(C(=O)O/N=C(\N)Cc2ccc(Cl)cc2Cl)cc1OC | -0.33% (inactive) |
| O=C1N(c2ccc(Cl)cc2)C(c2ccc(Cl)cc2)N2CCCN12 (stereo not drawn) | 4.79% (inactive) |
| COc1cc(/C=C2/C(=O)NN(c3ccc(F)cc3)C2=O)cc([N+](=O)[O-])c1O | 6.04% (inactive) |
| O=C(c1[nH]ncc1-c1ccc(Cl)cc1)C1CO1 (stereo not drawn) | 18.1% (active) |
| O=C(/C=C/c1ccc(N2CCOCC2)cc1)c1ccccc1 | 3.1% (inactive) |
| Cn1c(SCC(=O)C(C)(C)C)nnc1-c1ccccn1 | -4.36% (inactive) |
| Cc1cc(C)c(NC(=O)CN2C(=O)NC(Cc3ccccc3)C2=O)c(C)c1 (stereo not drawn) | -0.65% (inactive) |
| CC(=O)Nc1nc2c(s1)C(=O)NCC(C)(C)C2 | 0.86% (inactive) |
| CC(=O)Nc1ccc(S(=O)(=O)Nc2ccc(-c3ccc4nnc(C)n4n3)cc2)cc1 | 0.45% (inactive) |
| O=C(Nc1nnc(CCN2CCCCC2)s1)c1cccc(Cl)c1 | 2.22% (inactive) |
| O=C(CCc1ccccc1)Nc1nn[nH]n1 | -3.71% (inactive) |
